The list is not random: actives were taken first. Their share in the collection is about 3%.
SNCA viab count: cell viability loss counter-screen. HEK-293-SNCA-luc viability, GF-AFC fluorescence, 24 h. Potency, µM (doses to about 57.1 µM), for inactives: top-dose activity change, negative = cytotoxicity, most hits filed as cytotoxic. 0.12% of 150,000 active;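 further: potency means the concentration at half of the fitted maximal effect; 0% = DMSO-treated cells and -100% = medium-only wells without cells; nearly all actives have a fitted effect of over 30% in size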
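Cytotoxicity counterscreen: after 24 h compound treatment of genome-edited SNCA-luciferase HEK-293 cells, live-cell protease substrate GF-AFC read by fluorescence after 30 min; activity scaled between DMSO (0%) and medium-only (-100%), curves Hill-fitted.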
IP6K1 inhibitor: IP6K1 kinase inhibition. Q92551. 0.81% of 140,000 active. IP6K1 kinase, ADP-Glo luminescence, 2 h; active compounds read low. activity change, % (series mostly up to about 58 µM); in the data active means activity change below about -25%; further: on the % scale 0 is the no-effect control and ±100 the full control effect
Target sequence (Q92551 whole entry, looked up): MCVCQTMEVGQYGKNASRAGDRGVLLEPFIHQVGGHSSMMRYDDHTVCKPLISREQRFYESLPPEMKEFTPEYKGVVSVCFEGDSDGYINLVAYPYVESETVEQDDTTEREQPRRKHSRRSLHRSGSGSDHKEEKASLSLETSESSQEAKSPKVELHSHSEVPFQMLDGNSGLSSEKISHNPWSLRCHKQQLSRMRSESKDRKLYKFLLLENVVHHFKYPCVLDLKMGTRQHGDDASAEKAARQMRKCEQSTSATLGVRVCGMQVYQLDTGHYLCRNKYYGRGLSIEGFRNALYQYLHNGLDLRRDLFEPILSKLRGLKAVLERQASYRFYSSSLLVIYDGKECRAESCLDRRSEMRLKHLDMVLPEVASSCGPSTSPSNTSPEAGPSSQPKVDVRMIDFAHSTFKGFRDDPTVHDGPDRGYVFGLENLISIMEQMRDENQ
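ADP-Glo luminescence measures ADP made by human IP6K1 during a 2 h RT reaction with ATP/IP6 (mix at 1.3 mM/130 uM); top library doses 57.5 and 19.1 uM final.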
KDM5B inhibitor: KDM5B demethylase inhibition; Q9UGL1; KDM5B demethylase, FDH-coupled NADH fluorescence (FDH is formaldehyde dehydrogenase); Potency, µM (top dose mostly 57.7 µM), hits mostly inhibitors; 2.6% of 220,000 active; AID 1347165; further: potency means the concentration at half of the fitted maximal effect; 0% is about no effect; nearly all actives have a fitted effect of over 70% in size
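Here, H3K4me3 peptide (12.5 µM in substrate mix) is demethylated by KDM5BΔAP, 200 nM final, after 10 min compound exposure. Formaldehyde product is coupled through FDH (0.25 U/mL in mix) to NADH fluorescence; 30-min ΔRFU feeds dose-response curves.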
SNCA expr inh: reduces expression of the alpha-synuclein gene; HEK-293 SNCA-luciferase knock-in, luminescence, 24 h; Potency, µM (titrated, usually from 57.2 µM), for inactives: at the highest dose activity change, negative = inhibition, hits mostly inhibitors; 0.17% of 140,000 active;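 further: potency means the concentration at half of the fitted maximal effect; plate controls were DMSO cells for no effect and cell-free wells for full effect; nearly all actives have a fitted effect of over 45% in size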
Active calls of the source: *; i = inactive; ? = inconclusive; . = not tested or not shown; [ ] = dose if it differs, or a comment. Unless noted, the call rests on the fitted dose curve; in most records, active means well fitted curve in the direction sought with a large enough effect; inconclusive means small, poorly fitted or top-dose-only effect, or another doubt; inactive means no such curve, though single readings can be large; an effect the other way counts as inactive or inconclusive.

SMILES | SNCA viab count | IP6K1 inhibitor | KDM5B inhibitor | SNCA expr inh
O=C(NCc1ccc(F)cc1)C1(CCO)CCN(c2ncccn2)C1 (stereo not drawn) | -3% | -8 | 28µM* | -6%
Cc1cc(C(=O)O)c2c(C(C)C)nn(-c3ccc(F)cc3)c2n1 | . | . | i | .
COc1ccccc1C(=O)N1CC(Oc2cccc(-c3nc(-c4ccccc4)no3)c2)C1 | -8% | -3 | 22µM* | 162%
CCOc1ccc(NC(=O)CCc2c(C)nc3nc(C)nn3c2C)cc1 | -2% | 8 | i | 14%
CN1CCN(c2ccc3ncc(Nc4ccc(Cl)c(C(F)(F)F)c4)n3n2)CC1 | 13%[87.6 µM] | -16 | 32µM* | ?
CN(C)S(=O)(=O)c1cc(NC(=O)c2nn(Cc3ccccc3)c(=O)c3ccccc23)ccc1Cl | . | . | i | .
O=C(CCc1c[nH]c2ccccc12)Nc1ccc(F)c(F)c1 | . | . | i | .
Cc1noc(C)c1-c1cc2c(cc(C)n2CCN(C)C)c(-c2ccsc2)n1 | -10%[87.6 µM] | -12 | 32µM* | -1%[87.6 µM]
O=C(Nc1nc2c(s1)CCCC2)C1CC(=O)N(CC(F)(F)F)C1 (stereo not drawn) | . | . | i | .
COCCNc1ncccc1-c1noc([C@@H]2CCCN2Cc2cc(OC)c(OC)c(OC)c2)n1 | -1% | 12 | 32µM* | 13%
CCCc1noc(-c2cccn3c(CNC(=O)c4ccccc4Cl)nnc23)n1 | 13% | -3 | 28µM* | ?
O=C(NC1CCc2nnc(C3CC3)n2CC1)c1cccs1 (stereo not drawn) | -14% | 6 | i | 3%
Cn1ccc2c(C(=O)NCc3cccnc3)nc(-c3cccc4cc[nH]c34)cc21 | ? | 32 | 35µM* | -31%[87.6 µM]
COC(CNc1nc(-c2ccccn2)nc2c1c(C)nn2C)c1cccs1 (stereo not drawn) | -7% | 1 | 28µM* | -1%
N#Cc1cccc(CN2CCC[C@H]2c2nc(-c3ccc(OC4CCCCC4)nc3)no2)c1 | -4%[87.6 µM] | -2 | i | 7%[87.6 µM]
c1ccc(CCc2noc(-c3ccc(N4CCCOCC4)nc3)n2)cc1 | 3% | 0 | ? | 136%
COCC1(CNC(=O)c2nc3ccccc3[nH]2)C[C@@H](O)[C@@H](O)C1 (stereo partly drawn) | 2%[87.6 µM] | 13 | 35µM* | -29%[87.6 µM]
COc1ccc(Cl)cc1C(=O)NCc1nnc2ccc(-c3ccc(C)c(C)c3)nn12 | -29% | -1 | 32µM* | 6%
O=[S+]([O-])(c1ccc(Cl)cc1)c1nnn2c1nc(NC1CC1)c1ccccc12 | -1% | 11 | i | 6%
CN(C)c1ccc(CN2CCC3(CC2)CC(=O)c2ccccc2O3)cc1 | -9% | 8 | i | 25%
CCNC(=O)C1CCN(C(=O)c2ccc3nc(-c4ccccc4)cn3c2)C1 (stereo not drawn) | -3% | -1 | 28µM* | 64%
CNC(=O)c1cccc(-c2cnc(Nc3ccccc3)c3c2CCO3)c1 | -17%[87.6 µM] | -18 | 32µM* | 172%[87.6 µM]
CCCC1CCC(C)CC1O (stereo not drawn) | . | . | i | .
CN1C[C@@H]2[C@H](c3ccccc31)[C@@H](CO)[C@@H](c1ccccc1)N2C(=O)c1ccno1 | . | -15 | . | .
COc1ccc(-c2ccc3c(c2)C(=O)N2CCN(C(=O)CC(C)(C)C)C[C@@H]2C(=O)N3)cc1 | -1%[87.6 µM] | 7 | 28µM* | -10%[87.6 µM]
SMILES | SNCA viab count | IP6K1 inhibitor | KDM5B inhibitor | SNCA expr inh
CC1(C(=O)NCc2cccnc2)CN(Cc2ccccc2)Cc2ccc(N3CCOCC3)nc21 (stereo not drawn) | 3% | 7 | 25µM* | -7%
O=C1CCC2(CCCO2)CCN1Cc1c(F)cccc1F (stereo not drawn) | -11% | 13 | i | 2%
CN1CCOc2c(C(=O)NCc3cnn(C)c3)cc(-c3ccc(CO)cc3)cc21 | -5%[87.6 µM] | -23 | 20µM* | 3%[87.6 µM]
COCCNC(=O)C1CCCCN1Cc1ccc(-c2ccccc2OC)cc1 (stereo not drawn) | . | 9 | . | .
COc1ccc(CCNC(=O)c2ccc(Cn3ccn4nc5c(c4c3=O)CCCC5)cc2)cc1OC | -9% | 3 | 28µM* | -8%
O=C(CSc1ccccc1)N1CCCC2(C1)Nc1cccnc1NC2=NC1CCCC1 (stereo not drawn) | -19% | 7 | 28µM* | 2%

Bioassay records deposited in PubChem by National Center for Advancing Translational Sciences (NCATS).
